# Measurements published in the supplement of paper PMC11417369.
# Whole data set: some 25,000 sequences, median “ln(normalized median fluorescence intensity)” near 6.7, cut for the highest 2% near 10. For the sample, the highest values were picked, then their nearest neighbours and some sequences at random.
# System: PfHDP1 homeodomain (GST-tagged)
# Assay: gcPBM binding intensity (ln(normalized median fluorescence intensity)); higher = stronger DNA binding
# Method in brief: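 GST-tagged P. falciparum DNA-binding domains produced in E. coli were incubated for 1 h on an Agilent 4 × 180k array of primer-extended double-stranded 36-bp intergenic genomic probes with negative controls. Binding intensity is the highest Masliner-normalised natural-log median intensity across replicate spots of either probe orientation, with bound protein detected by Alexa488 anti-GST antibody at 488 nm.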
row,Sequence,gcPBM binding intensity (ln)
1,TATTATATATCAAAATGTACATTAATTTGAGTAATT [XGTACX_site5434],6.37
2,ATATAATTTATGTGCACACACTCCTATTTTTAGCTT [CACACA_site50],11.3
3,TTAATTATCCATTTTGCACACATTTTAAAACATGAA [CACACA_site189],10.7
4,AAAAAATTATAAAAGTGTACATATATATATATATAT [XGTACX_site154],9.48
5,AGGATATGCAGACACACACACATATAGATTTATATA [CACACA_site7100],6.6
6,CTATATTATTTTTCTTGTACGTAGGAAATATAGCTA [XGTACX_site6176],6.45
7,TTATGTTGTAAATGCACACATACATAAACTCAGTTT [CACACA_site5639],10.5
8,TATAACCGAATGTGTACACAAAATAATGTTATATAT [CACACA_site5627],7.77
9,TGAAATTTTATTAATGTGCACATATATTTATTGTTC,10.8
10,ATATCAAACTAGAATGTGCGCATGCATTCAAGTTTT,6.54
11,ATATTTTACATATTTGCACACATATATTTAAATACA [CACACA_site4628],10.3
12,TAAATTATAATATGCACACAAAATGTTATATTAAAA [CACACA_site376],9.55
13,CTCTTGTCATTTTGCACACACACATGTATAGGTTAT [CACACA_site3057],11.1
14,AGTAGTCTGGAGAAGAGTACATAGTATCTGGTAGCT [XGTACX_site2017],6.4
15,TATATGCCTATAAGAAGTACTGTGTAATGTAATATA [XGTACX_site8089],6.67
16,TATTTATGCACGCGTGCACACACATATGAAAAAAGG [CACACA_site9090],10.9
17,TGTATTCTCTTAGTAGTGCATTTGAAGATTATATAA,8.81
18,TTCCAAAAAATTATTACACACATATGGGCACATATA [CACACA_site679],6.54
19,AAATACATACATTAATGTACAAATAGAAACACTCTT [XGTACX_site1512],6.85

row,Sequence,gcPBM binding intensity (ln)
1,CAGATAAGATTTTGTGGTACTATTTATTAAATTAGA [XGTACX_site2644],6.06
2,CCTTTTTTTTTTTTATGTACTAAAATAAAATTAGAA [XGTACX_site5956],6.14
3,ATAATAATATTATTTTGTACATATGTGCTTATTTAT [XGTACX_site5540],7.11
4,AAAATCTAATATAATGCACACATAAAAAAAAATCAA [CACACA_site9211],9.65
5,AAAAAATAAAAAGATACACACATATGTATAATATAC [CACACA_site1496],6.83
6,TATACATATGTATGCACACATACATACACATAGAAT [CACACA_site3480],9.51
7,GTAATATCAATATAAAGTACACACTATAGTATGTAT [XGTACX_site4714],6.4
8,TGTGTTCATCTATGCACACGCATATATATTATTGTT [CACACA_site5985],9.64
9,TTATAATCCATAATTGCACACAATATATTCATATTT [CACACA_site3916],10.1
10,ATACGCACACATATATGTACATATTGTATATATATA [XGTACX_site3962],8.34
11,AAAAAAAAAAAAAACACACACACACCCATAAATATA [CACACA_site151],6.87
12,TATATATATATGTGTACACAAAAAATATTATATTAT [CACACA_site5505],8.81
13,AATTAAAAAATTTATGCACACTTTAAAAAAAAAAAA [CACACA_site5962],9.66
14,TATATAAATGGACACACACACACCTTATAATTATTA [CACACA_site6093],6.85
15,ATATTTTTATATAATGAACACACATATTATATCATT [CACACA_site8446],6.22
16,TTATATTAATTTTGTTGTACTATTTGTGCATTAAAT [XGTACX_site4790],10.8
17,TATTTTTTCTTTCATTGTACTTTTTTTTTGTTTTGT [XGTACX_site4081],6.8
18,ATAATATTTTCTTCTTATTGAATGCTTTAAATTTAC [CACACA_negctrl_site1273],6.46
19,ATAATGTATATTATTGCACACATATATAAAATTATG [CACACA_site8280],10.5

row,Sequence,gcPBM binding intensity (ln)
1,TTTTTCTTTCTCTATTGTACACATGGAAACACATAA [XGTACX_site4601],7.56
2,ATAAAGATATGACACACACACATATTATAGATATAT [CACACA_site7434],6.69
3,CCATAAAAAGGATACACACACACACCGACATATATA [CACACA_site4653],6.89
4,AAATTAATACATTATTGTACTTTTCATGTGCAGAAA [XGTACX_site8284],8.11
5,TATTTTATATAAAGGTGTACTTATACAAAAATATAT [XGTACX_site7435],6.52
6,AACAAATAAAAAAAAATAAAAATAAAAATAAAAAAA [XGTACX_negctrl_site451],6.36
7,TTATATTTATAAAATTGTATACCCCTTCTAACTTTC [CACACA_negctrl_site250],6.7
8,TTATAATATATATACAGTACATATATAAAATAATAT [XGTACX_site5917],6.5
9,AATTCGTACCTCATTTGTACATATATATATATATAT [XGTACX_site5513],9.34
10,ATATTGATACATCCAATACACACTACATATAATGAT [CACACA_site1874],6.82
11,ATTTTACATATTTGCACACATATATTTATATACATA [CACACA_site854],10.6
12,AAAATATAATATATTGCACACAAAAAGTGAATTATT [CACACA_site8489],10.6
13,TATATATATATAAGATGTACCCTTTGAAATAATAAT [XGTACX_site7215],8.66
14,ATGATATACTTGAGTGTGCACAAACTATTACTTACA,11
15,AAGAAAAAGAATAGACGGACAACTAATATAAAATAT [XGTACX_site7905],6.53
16,TTTTTTATTTATTGTTATACATCTTACTACTTATAA [GTGCAC_negctrl_site381],6.63
17,TGAATGCTTTTATGCACACGTACAAAAATATTATAT [CACACA_site2668],10.4
18,GTGCAAAATATTTTTACACACAAATTTTTACAACAG [CACACA_site3357],8.07
19,TTCAAAATAAAAAATTCACACACATATATATATATA [CACACA_site8653],9.22
